From PubChem BioAssay
Active and inactive are the calls of the source.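 The calls were made as follows, unless noted: active = compounds lowering colon cancer cell viability after pretreatment blocking the GSK3B kinase; inactive = the rest.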

Key:
[1] = Wnt pathway potentiators raising nuclear beta-catenin – imaging, WNT3A-conditioned medium, mouse C2C12, NPC library, primary screen (AID 1117326; in the data active = nuclear beta-catenin stimulation mostly above about 4.2%, no sharp cut-off; inactive = mostly below about 10%; also: reference of the scale not given here); settings: stronger effect = higher value
[2] = stimulators of insulin release from INS-1E, primary screen, cell-based, 5 mM glucose, NPC library (AID 1117329;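 active = compound raises insulin release from rat beta cells at 5 mM glucose, no numeric limit stated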; also: reference of the scale not given here); settings: rat INS-1E insulin secretion, at 10 µM, stronger effect = higher value
[3] = growth inhibition of GSK3B-pretreated HCT116 cells – cell-based, CellTiter-Glo, 0.2 to 20 µM (AID 1117336); settings: HCT116 viability after GSK3B inhibitor, at 20 µM, stronger effect = higher value
[4] = inhibition of endothelial tube formation, primary screen, imaging, VEGF stimulated, CD31 staining, tube area, NPC library (AID 1117340;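 active = compound that reduces growth-factor-driven endothelial tube area in a mixed cell culture, no cutoff stated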); settings: VEGF-stimulated ADSC/ECFC co-culture, at 10 µM, stronger effect = higher value
[5] = GLP1 release stimulators, primary, NCI-H716, NPC library (AID 1117341;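 active = compound raises GLP1 secretion from the human gut endocrine cells, with no numeric limit stated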; also: reference of the scale not given here); settings: NCI-H716 cells, at 10 µM, stronger effect = higher value
[6] = HCT116 colon cancer cell growth inhibition, primary screen, CellTiter-Glo luminescence, NPC library (AID 1117342;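 active = compounds that lower survival of HCT116 colon cancer cells in the luminescence readout, no numeric limit stated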); settings: at 20 µM (top of the series)
[7] = reduced SW480 viability measured with CellTiter-Glo, NPC library, primary (AID 1117343;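 active = compounds that lower viability of the colon cancer cells in the luminescence readout, with no numeric limit stated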); settings: CellTiter-Glo luminescence; at 20 µM (top of the series)
[8] = NPC library primary testing for decreased DLD-1 cell viability via CellTiter-Glo (AID 1117346;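 active = compounds that lower survival of DLD-1 colon cancer cells in the luminescence readout, no cutoff given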); settings: DLD-1 viability, CellTiter-Glo luminescence; at 20 µM (top of the series)

SMILES	nuclear beta-catenin stimulation ([1]; at 10 µM)	nuclear beta-catenin stimulation ([1]; stimulation, at 2 µM) [%]	insulin secretion stimulation [2]	viability decrease [3]	tube area decrease [4]	GLP1 secretion stimulation [5]	inhibition of viability [6]	viability decrease (inhibition) [7]	viability decrease (inhibition) [8]
O=C(OCC1(COC(=O)c2cccnc2)CCCC(COC(=O)c2cccnc2)(COC(=O)c2cccnc2)C1O)c1cccnc1	-1.3% (inactive)	-0.2	7.7% (inactive)	-3.6% (inactive)	-7.3% (inactive)	-3.3% (inactive)	9.9% (inactive)	-3.1% (inactive)	-3.1% (inactive)
CC(=O)Oc1ccc(C2(c3ccc(OC(C)=O)cc3)C(=O)Nc3ccccc32)cc1	1.7% (inactive)	0.9	-2.1% (inactive)	32.6% (inactive)	51.8% (active)	4% (inactive)	39% (inactive)	15.8% (inactive)	49.1% (inactive)
CN(C)C(=S)SC(=S)N(C)C	31.6% (inactive)	11.3	-0.3% (inactive)	-6.55% (inactive)	-36.6% (inactive)	4.1% (inactive)	11.5% (inactive)	35.3% (inactive)	0.2% (inactive)
CCC(Cc1c(I)cc(I)c(O)c1I)C(=O)O (stereo unspecified)	0.6% (inactive)	0.3	-0.2% (inactive)	7.1% (inactive)	-23.3% (inactive)	-3.4% (inactive)	-22.9% (inactive)	11.5% (inactive)	1.1% (inactive)
CC(=O)OC[C@H]1O[C@@](COC(C)=O)(O[C@H]2O[C@H](COC(C)=O)[C@@H](OC(C)=O)[C@H](OC(C)=O)[C@H]2OC(C)=O)[C@@H](OC(C)=O)[C@@H]1OC(C)=O	0.3% (inactive)	-0.8	-0.2% (inactive)	-1% (inactive)	0.8% (inactive)	-0.5% (inactive)	3.93% (inactive)	16.6% (inactive)	-8% (inactive)
CC(C)(Cc1c[nH]c2ccccc12)NCC(O)COc1ccccc1C#N (stereo unspecified)	0.2% (inactive)	0	44.5% (active)	84.6% (active)	12.6% (inactive)	3.9% (inactive)	87% (active)	109% (active)	49.7% (inactive)
C=CC[N+]1([C@H]2C[C@H]3[C@@H]4CC[C@H]5C[C@H](OC(C)=O)[C@@H](N6CCCCC6)C[C@]5(C)[C@H]4CC[C@]3(C)[C@H]2OC(=O)CC)CCCCC1	-0.1% (inactive)	-2.6	1.45% (inactive)	27.6% (inactive)	-8.7% (inactive)	8.2% (inactive)	32.5% (inactive)	23.4% (inactive)	-2.8% (inactive)
COc1ccc(CCC(C)=O)cc1	0.1% (inactive)	2.7	0.3% (inactive)	-3.4% (inactive)	-21% (inactive)	-3.2% (inactive)	-0.8% (inactive)	-0.7% (inactive)	-19.4% (inactive)
Cc1ncc(C[n+]2csc(CCOP(=O)(O)O)c2C)c(N)n1	0.8% (inactive)	-0.6	-0.4% (inactive)	-15.6% (inactive)	-8.2% (inactive)	1% (inactive)	-0.4% (inactive)	-13.2% (inactive)	17.1% (inactive)
Nc1nc2ccccc2n1Cc1ccc(F)cc1	0.8% (inactive)	-2	0.8% (inactive)	56.4% (active)	15.1% (inactive)	-0.6% (inactive)	74.9% (active)	84% (active)	43% (inactive)
CC(C)CCC[C@@H](C)[C@H]1CC[C@H]2[C@@H]3CC[C@H]4C[C@@H](O)CC[C@]4(C)[C@@H]3CC[C@]12C	0% (inactive)	0.5	1.1% (inactive)	1.6% (inactive)	-1.6% (inactive)	-1.9% (inactive)	-2.8% (inactive)	-7.2% (inactive)	-8.7% (inactive)
O=S(O)CO	2.1% (inactive)	0.9	0.6% (inactive)	-7.1% (inactive)	9.9% (inactive)	-1.1% (inactive)	-0.4% (inactive)	-0.9% (inactive)	2.7% (inactive)
Nc1cc(C(F)(F)F)ccc1S	0% (inactive)	-0.9	4.4% (inactive)	2.3% (inactive)	44.8% (active)	20.5% (active)	16.7% (inactive)	-4.3% (inactive)	20.8% (inactive)
Cc1ccc2c(n1)Oc1ccc(C(C)C(=O)OCC(=O)N(C)C)cc1C2 (stereo unspecified)	0.6% (inactive)	-2.8	1.8% (inactive)	28.6% (inactive)	-10% (inactive)	3.6% (inactive)	20.4% (inactive)	-3.8% (inactive)	-1.1% (inactive)
c1ccc(CCNc2nc(-c3ccccc3)cs2)cc1	1.5% (inactive)	0.6	-1.4% (inactive)	38.9% (inactive)	34.9% (inactive)	-1.7% (inactive)	57.7% (active)	35.5% (inactive)	31.5% (inactive)
CCCSS/C(CCO)=C(\C)N(C=O)Cc1cnc(C)nc1N	-1.4% (inactive)	-0.7	10.2% (inactive)	33.3% (inactive)	55.3% (active)	-4.8% (inactive)	19.1% (inactive)	45.4% (inactive)	65.6% (active)
CC(=O)OCC(=O)Nc1cc(C#N)cc(NC(=O)COC(C)=O)c1Cl	-0.4% (inactive)	-1.4	4% (inactive)	-0.6% (inactive)	-12.8% (inactive)	3.3% (inactive)	0.9% (inactive)	-20.3% (inactive)	1.6% (inactive)
CCCC(O)C(CC)CO (stereo unspecified)	-0.6% (inactive)	1.4	-1.8% (inactive)	-18.3% (inactive)	16.6% (inactive)	-0.4% (inactive)	3.33% (inactive)	2.8% (inactive)	2.4% (inactive)
Nc1ccc2c(c1)CN1C(=O)c3ccccc3C1=N2	3.6% (inactive)	-0.3	4.2% (inactive)	44.4% (inactive)	44.6% (active)	2% (inactive)	13.1% (inactive)	79.4% (active)	28.1% (inactive)
CCCCCCCCCC(=O)O	-1.9% (inactive)	0.7	3.3% (inactive)	-11.4% (inactive)	-24.1% (inactive)	1.6% (inactive)	7.9% (inactive)	49.5% (inactive)	4.9% (inactive)
N#CCC(=O)NN	0.4% (inactive)	2.7	-0.7% (inactive)	4.45% (inactive)	0.1% (inactive)	-0.8% (inactive)	1.9% (inactive)	13.4% (inactive)	4.5% (inactive)
CON=C(C(=O)N[C@@H]1C(=O)N2C(C(=O)O)=C(C[N+]3(C)CCCC3)CS[C@H]12)c1csc(N)n1	-2.1% (inactive)	0.2	3.1% (inactive)	4.1% (inactive)	2.5% (inactive)	-0.7% (inactive)	-21.3% (inactive)	-14.4% (inactive)	-9.8% (inactive)
Cc1cc(=O)oc2cc(O[C@@H]3SC[C@@H](O)[C@H](O)[C@H]3O)ccc12	-0.2% (inactive)	-1.9	1.1% (inactive)	-1.3% (inactive)	13.6% (inactive)	3.6% (inactive)	-1.1% (inactive)	-15.9% (inactive)	15.4% (inactive)
Cc1cc(O)cc2c1O[C@](C)(CCC[C@H](C)CCC[C@H](C)CCCC(C)C)CC2	-1.3% (inactive)	-2	3.8% (inactive)	12.5% (inactive)	6.7% (inactive)	0% (inactive)	14.3% (inactive)	-12.8% (inactive)	-10.9% (inactive)
O=C(O)Cc1ccc(CCNS(=O)(=O)c2ccc(Cl)cc2)cc1	0% (inactive)	0.1	0.2% (inactive)	-5.1% (inactive)	3.3% (inactive)	-2.9% (inactive)	-4% (inactive)	1.5% (inactive)	-6.1% (inactive)
c1ccc(-n2cnnn2)cc1	0.3% (inactive)	0.9	1.9% (inactive)	-7.2% (inactive)	23.2% (inactive)	-5% (inactive)	1.7% (inactive)	10.4% (inactive)	1.4% (inactive)
C[C@H](N)C(=O)N[C@@H](C)C(=O)NC1[C@H]2CN(c3nc4c(cc3F)c(=O)c(C(=O)O)cn4-c3ccc(F)cc3F)C[C@@H]12 (stereo partly specified)	0.2% (inactive)	-2.1	3.4% (inactive)	80.7% (active)	1.8% (inactive)	0.7% (inactive)	27.2% (inactive)	2.9% (inactive)	-9.3% (inactive)
CCCCC(CC)COC(=O)c1ccc(N(C)C)cc1 (stereo unspecified)	0.3% (inactive)	0.5	-2.6% (inactive)	34.1% (inactive)	0.5% (inactive)	-2.3% (inactive)	18% (inactive)	32.1% (inactive)	48.1% (inactive)
N=C(N)c1ccc(OCCCOc2ccc(C(=N)N)cc2)cc1	-2.3% (inactive)	-0.9	2.7% (inactive)	-29.9% (inactive)	-17.1% (inactive)	-1.7% (inactive)	7.1% (inactive)	9.5% (inactive)	-2.6% (inactive)
